Screening results: PubChem BioAssay, National Center for Advancing Translational Sciences (NCATS)
Hits are enriched below; roughly 3.1% of the tested compounds scored in any of these assays.
EPAC2 ant val: validation of human EPAC2 antagonists. Q8WZA2. EPAC2 Rap1B BODIPY-GDP exchange, fluorescence. Potency, µM (series often up to 112 µM), for the others: at the top dose activity, negative = inhibition, most hits filed as inhibitors. 16,000 compounds, 1.7% hits;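 also: 100% = activation by cAMP agonist control; nearly all actives have a fitted effect of over 40% in size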
Target sequence (Q8WZA2 whole entry, looked up): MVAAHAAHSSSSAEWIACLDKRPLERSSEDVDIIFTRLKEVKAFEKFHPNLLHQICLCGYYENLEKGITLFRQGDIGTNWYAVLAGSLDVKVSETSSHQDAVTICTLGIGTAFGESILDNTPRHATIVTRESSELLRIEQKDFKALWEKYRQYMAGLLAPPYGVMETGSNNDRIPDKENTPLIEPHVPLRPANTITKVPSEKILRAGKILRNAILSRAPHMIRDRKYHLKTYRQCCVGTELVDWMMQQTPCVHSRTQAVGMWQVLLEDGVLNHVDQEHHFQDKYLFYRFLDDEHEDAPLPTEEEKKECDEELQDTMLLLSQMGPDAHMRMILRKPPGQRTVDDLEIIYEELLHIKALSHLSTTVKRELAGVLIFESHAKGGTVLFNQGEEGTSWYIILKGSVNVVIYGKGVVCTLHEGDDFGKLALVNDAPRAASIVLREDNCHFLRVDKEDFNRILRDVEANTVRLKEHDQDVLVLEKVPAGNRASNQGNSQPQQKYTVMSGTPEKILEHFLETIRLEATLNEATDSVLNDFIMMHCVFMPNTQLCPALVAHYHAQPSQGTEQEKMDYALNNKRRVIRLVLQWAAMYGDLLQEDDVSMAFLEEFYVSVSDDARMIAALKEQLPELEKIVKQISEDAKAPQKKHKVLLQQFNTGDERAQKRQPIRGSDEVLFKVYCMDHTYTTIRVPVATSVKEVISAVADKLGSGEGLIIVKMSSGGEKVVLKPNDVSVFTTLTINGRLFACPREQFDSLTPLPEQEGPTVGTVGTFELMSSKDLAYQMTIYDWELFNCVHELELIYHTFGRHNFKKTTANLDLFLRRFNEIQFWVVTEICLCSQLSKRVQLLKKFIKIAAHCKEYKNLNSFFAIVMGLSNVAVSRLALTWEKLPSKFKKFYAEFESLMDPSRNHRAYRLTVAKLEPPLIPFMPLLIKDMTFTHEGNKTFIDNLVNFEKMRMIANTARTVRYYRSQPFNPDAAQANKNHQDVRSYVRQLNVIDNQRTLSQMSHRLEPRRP
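Normalized against a 6.5 mM cAMP agonist control, compounds were tested on 100 nM EPAC2 exchanging Rap1B-bound BODIPY-GDP (250 nM) for 50 uM GDP. Fluorescence drop (ex 480, em 540 nm) was tracked at room temperature over 30 min at 5-min intervals.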
EPAC1 ag val: validation of human EPAC1 agonists; EPAC1 Rap1b BODIPY-GDP exchange, fluorescence; O95398; 16,000 compounds, 1% hits; Potency, µM, for the others: max response, positive = active, actives largely listed as activators; also: nearly all actives have a fitted effect of over 70% in size
Numbers without * were called inactive; i = inactive; ? = inconclusive; ! = not confirmed by another sample; [ ] = dose if it differs, or a comment. Calls follow the shape of the dose curve; as a rule, active = well fitted curve in the direction sought with a large enough effect; inconclusive = small, poorly fitted or top-dose-only effect, or another doubt; inactive = no such curve, though single readings can be large; an effect the other way counts as inactive or inconclusive. Unless noted, % is scaled to controls: 0 for no effect and ±100 for the full control effect; potency is read from the fitted curve at half-maximal effect.

SMILES	EPAC2 ant val	EPAC1 ag val
Cc1cccc(N(C)C(=S)Oc2ccc3c(c2)CCC3)c1	-12.1%	23.9%
O=C1NC(=O)/C(=C/c2ccc(-c3ccc(F)cc3O)o2)S1	7.94µM*	-14.4%
CC(C)c1cc(/C=C(\C#N)C(=O)NCCCc2ccccc2)cc(C(C)C)c1O	-18.6%	28.4%
CON	7.1%	-6.8%
O=C1C=CC(=C(c2ccc(O)cc2)c2ccc(O)cc2)C=C1	?	100µM*
CSc1ncccc1C(=O)N1CCc2nnc(C(NC(=O)c3ccoc3)C(C)C)n2CC1 (stereo not drawn)	-2.5%	-12.0%
COc1ccc2ccc(=O)oc2c1CC=C(C)C	?	-39.6%
Cc1ccc2c(/C=C/c3ccc(N(C)C)cc3)ccnc2c1C	6.2%	100µM*
COCCn1c(=O)c(CCc2ccccc2)nc2cnc(N3CCOCC3)nc21	-29.7%	?
CC(C)=CCc1c(O)cc2occ(-c3ccc4c(c3)OCO4)c(=O)c2c1O	-25.5%	?
COc1ccccc1-c1nc(NCc2cccnc2)c2ccccc2n1	-13.5%	-20.6%
Cc1cccc(CNc2nc(-c3ccc4c(c3)OCO4)nc3ccccc23)c1	?	112µM*
COc1cc(-c2noc(C)c2-c2ccc3[nH]ccc3c2)cc(OC)c1OC	79.4µM*	-72.6%
O=C(c1csnn1)N1CCC2(CC1)CN(c1cccc(-c3ccccc3)c1)C2	?	100µM*
CN=C(N)NC(=O)Nc1c(C)cccc1C	15.7%	2.1%
CCn1cc(CN2Cc3ccccc3OC(c3ccccc3OC)C2)c(C)n1 (stereo not drawn)	?	-10.9%
OC(CN1CCCCC1)c1cc(-c2ccccc2)on1 (stereo not drawn)	2.6%	11.8%
CCCCCCCCCCCCCC(=O)OC(C)C	-34.2%	6.5%
O=c1c2ccccc2oc2ccc(Oc3ccccc3)cc12	?	100µM*
O=S1(=O)[C@H]2C[C@@H]3C=C[C@@]2(CN1Cc1cccc(Cl)c1)O3	-21.3%	-6.4%
C=C[C@](C)(O)CCC1C(=C)CC(OC(C)=O)C2C(C)(C)CCCC12C (stereo partly drawn)	10µM*	-115.8%
COc1ccc2[nH]cc(CCNc3ccnc(-c4ccc(N(C)C)cc4)n3)c2c1	-27.3%	?
COc1cccc(Cn2c(=O)c(-c3cn(C)c4ccccc34)nc3cnc(N4CCNCC4)nc32)c1	79.4µM*	?
OC1CCC2Cc3ccccc3N=C12 (stereo not drawn)	-8.8%	6.1%
Nc1ncnc2c1ncn2[C@@H]1O[C@H](COP(=O)(O)OP(=O)(O)OP(=O)(O)OP(=O)(O)OC[C@@H]2O[C@H](n3cnc4c(N)ncnc43)[C@@H](O)[C@H]2O)[C@@H](O)[C@H]1O	-1.4%	18.9%
SMILES	EPAC2 ant val	EPAC1 ag val
CSc1nc(N)c2ncn([C@H]3O[C@H](COP(=O)(O)OP(=O)(O)O)[C@@H](O)[C@@H]3O)c2n1	-1.6%	8.2%
COCCn1c(=O)c(-c2ccc(F)cc2)nc2cnc(Nc3cccc(OC)c3)nc21	-10.4%	22.3%
Cc1noc(C)c1CC(=O)NCC1Cc2cc(-c3cccc(OC(F)(F)F)c3)ccc2O1 (stereo not drawn)	?	-12.9%
COc1ccc(CNc2nc(-c3ccc4c(c3)OCO4)nc3ccccc23)c(OC)c1	-14.8%	112µM*
CC(C)=CCc1c(O)cc(O)c2c1O[C@H](c1ccccc1)CC2=O	50.1µM*	?
CCN(CC)C1CCN(C(=O)c2cnn(-c3ncc4c(n3)-c3ccccc3CCC4)c2COC)C1 (stereo not drawn)	-14.2%	-0.1%
COc1ccc2[nH]cc(CCNc3ncnc4ccc(-c5ccccc5C#N)cc34)c2c1	-21.3%	112µM*
CC[N+]1(C)C2CCC1CC(OC(=O)[C@H]1CCC(C(=O)OC3CC4CCC(C3)[N+]4(C)CC)(c3ccccc3)c3ccccc31)C2 (stereo partly drawn)	-7.1%	-8.3%
O=C(CCn1cncn1)NCC1Cc2cc(-c3ccsc3)cc(Cl)c2O1 (stereo not drawn)	-23.9%	?
O=S1(=O)CCOC[C@H](c2ccccc2)N1Cc1cccc(Cl)c1	?	-15.6%
C[C@@H](c1ncncc1F)C(O)(Cn1cncn1)c1ccc(F)cc1F (stereo partly drawn)	-14.4%	-28.6%
c1ccc(-c2onc(-c3ccco3)c2-c2ccc3c(c2)OCO3)cc1	-17.8%	112µM*
CC(=O)OC1CC[C@]2(C)C(CC[C@@]3(C)C2C(=O)C=C2C4C(C)C(C)CC[C@@]4(C(=O)O)CCC23C)C1(C)C (stereo partly drawn)	-19.7%	-188.7%
COc1ccc(-c2c(-c3ccc4c(c3)OCO4)noc2-c2ccsc2)cn1	?	-4.9%
CCOC(=O)C1=C(C)NC(C)=C(C(=O)OCC)C1c1c(F)c(F)c(F)c(F)c1F	35.5µM*	-23.4%
COc1cccc(Cn2c(=O)c(-c3ccccc3)nc3cnc(N4CCN(C)CC4)nc32)c1	-11.6%	-54.3%
O=C1NC(=O)/C(=C/c2ccc3nccnc3c2)S1	-11.7%	-7.9%
COc1ccc(Oc2ncc3nc(C)c(=O)n(CCc4ccccc4)c3n2)cc1	-26.3%	-49.2%
COc1ccc(CNc2ncnc3ccc(-c4ccc(N(C)C)cc4)cc23)c(OC)c1	-15.1%	-7.6%
c1ccc(CN2CCC3(CCc4ccccc43)CC2)cc1	2.2%	-9.7%
O=C1CC(c2ccc(O)cc2)Oc2ccccc21 (stereo not drawn)	?	-12.4%
COc1ccc2c(c1)[C@@]1(C)CCC[C@](C)(CO)C1CC2 (stereo partly drawn)	44.7µM*	-14.3%
CC(C)(C)NC(=O)[C@H]1CN(Cc2cccnc2)CCN1C[C@@H](O)C[C@@H](Cc1ccccc1)C(=O)N[C@H]1c2ccccc2C[C@H]1O	25.1µM*	-53.7%
COC(=O)N1CCC2(CC1)CCN(c1cccc(-c3ccccc3)c1)CC2	-29.0%	100µM*
Nc1ncnc2c1nc(Br)n2C1OC2COP(=O)(O)O[C@@H]2C1O (stereo partly drawn)	1.26µM*	0.447µM*
SMILES	EPAC2 ant val	EPAC1 ag val
N[C@@H](CSCCCO)C(=O)O	-11.6%	-13.2%
COc1ccc(CN2Cc3ccccc3OC(c3ccccc3OC)C2)cc1O (stereo not drawn)	?	7.3%
N#CC[C@H](Cc1ccccc1)N1CC[C@@H](O)CCC1=O	12.2%	?
COC(=O)c1c(C)cc(OC)cc1O	?	-31.9%
O=c1c(-c2ccc(Cl)cc2)nc2cncnc2n1Cc1ccccc1	-27.7%	?
COC(=O)C1=C(C)NC(C)=C(C(=O)OCC(C)C)C1c1ccccc1[N+](=O)[O-] (stereo not drawn)	?	-71.8%
COC(=O)C1=C(C)NC(C)=C(C(=O)OC(C)C)C1c1cccc2nonc12 (stereo not drawn)	50.1µM*!	-11.3%
COc1ccc(/C=C/C(=O)c2ccc(O)cc2O)cc1	-18.4%	16.7%
COC(=O)/C=C/C(C)=C/C=C/C(C)=C/C=C/C=C(C)/C=C/C=C(C)/C=C/C(=O)O	7.2%	-31.7%
O=c1c(-c2ccc(Cl)cc2)nc2cncnc2n1Cc1ccccc1Cl	-21.9%	112µM*
CCCCCCCN(c1ccccc1)C1C[C@H]2CCCC(=O)N3CC[C@@H](C1)[C@@H]23 (stereo partly drawn)	?	-21.5%
Cc1cccc(N(C)C(=S)Oc2ccc3ccccc3c2)c1	-26.6%[56.6 µM]	112µM*!
Cc1nc2ccccc2n1Cc1ccc(Cl)cc1	?	2.2%
